This note sets out measurements from PubChem BioAssay AID977606 (Broad Institute, 2014).

Screen size: about 1,500 compounds; about 430 (29%) were called active. Only a sample is shown. Measured potencies and affinities stand elsewhere. Unmarked numbers belong to inactive results. The rule behind the calls is not given here.

A short description of the test: insulin secretion activators without glucose, dose response, counter-screen for glucose-dependent insulin secretion activators, cell-based, INS-1E, Gaussia luciferase, luminescence, cherry-pick (AID 977606).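 Note: 0% = median of neutral control wells.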 The conditions noted are these: INS-1E Gaussia luciferase insulin secretion, no glucose, 100% = twice neutral-control luminescence; series mostly up to 35 µM; activation: at the top concentration. (The purpose of a counterscreen is to sort out artefacts and off-target activity.)
On to `COc1ccc(-c2cnnn2-c2ccc(N)cc2)cc1OC`, for which the “activation” value is 14.5%.
Consider `CCOC(=O)c1nc2nc(-c3cccs3)cc(C(F)(F)F)n2n1`, for which the “activation” value was -2.27%.
`CCOC(=O)c1cc(-c2ccncc2)nc2c1c(C)nn2-c1ccccn1`: the “activation” value is -12.8%.
The figure for `CCN(CC)C(=O)C1(P(=O)(c2ccccc2)c2ccccc2)CCC1` is 3.86%; for `CCCNC(=O)C1(C)CCCN(Cc2cccn2C)C1` (configuration not stated) it is 2.12%.
For the compound `CC(C)(C)c1ccc(S(=O)(=O)N2CC(C(=O)O)Oc3ccc(Cl)cc32)cc1` (configuration not stated), the “activation” value was -17.2%.
The figure for `N#CCCCc1cc2ccccc2cn1` is -1.65%; for `Cc1cc(Br)c2c(c1)C1(OCCO1)C(=O)N2` it is -15.4%; for `CCCc1c(C)c2ccc(OCC(C)=O)cc2oc1=O` it is 31.2%.
As to `CNc1nc(-c2ccccc2)cc(-c2ccccc2)n1`, the “activation” value is -10.1%.
Take `CCS(=O)(=O)c1nc(S(=O)(=O)c2ccc(C)cc2)c(N2CCC(O)CC2)s1`: the “activation” value is 5.07%.
Take `COc1ccc(/C=N/NC(=O)Cn2cnc3ccccc3c2=O)cc1OC`: the “activation” value was 6.92%.
As for `O=C(Nc1cccc(Cl)c1)c1cnn2cccnc12`, the figure is 20.9%.
As for `O=C(Cn1cnc2sc(-c3ccccc3)cc2c1=O)NCCc1ccccc1`, the figure is -15.1%; as for `COc1ccc(C(C)=O)cc1Cn1cnc2c(cnn2C)c1=O`, 3.6%; as for `CCc1nc2ccc(C(=O)NCCCN(C)C)cn2c1N(C)Cc1ccc(OC)cc1`, -1.71%.
As for `COc1ccc(C2=NN(C(=O)c3ccco3)C(c3ccco3)C2)cc1OC` (configuration not stated), the figure is -1.59%.
For the compound `O=C(CCn1ccc2cc(S(=O)(=O)N3CCCC3)ccc21)NCc1cccc(F)c1`, the “activation” value is -20.7%.
In the case of `c1ccc(CNc2nc(Oc3ccncc3)c3sccc3n2)cc1`, the “activation” value is -5.34%.
`Cc1cc(Cl)ccc1-c1nc(NCc2ccccc2)nc2ccsc12`: the “activation” value was 13.2%.
The figure for `COc1ccc(C2C3CCCCC3(O)CCN2C(=O)c2cccs2)cc1` (configuration not stated) is -6.6%; for `CCn1c(SCc2cc(=O)[nH]c3ccccc23)nc2c1c(=O)n(C)c(=O)n2C` it is -0.85%.
As for `C=CCN(Cc1ccc(OC)c(OC)c1)C(=O)N1CCOCC1`, the figure is 5.63%.
The figure for `S=C(NCc1ccccc1)Nc1ccc2cn[nH]c2c1` is -12.7%; for `CCC(=O)Nc1nnc(Sc2ccc(N(C)C)cc2)s1` it is -2.97%; for `CCSc1nnc(NC(=O)c2csc(C)c2)s1` it is 3.32%.
In the case of `CCOc1ccc(CCNC(=O)CCC(=O)c2cccs2)cc1OCC`, the “activation” value is -12.3%.
The figure for `CCOC(=O)Cc1csc(NC(=O)c2ccc(OC)c(OC)c2)n1` is 6.38%; for `COCCn1c(=O)[nH]c2cc(C(=O)Nc3cc(OC)c(OC)c(OC)c3)ccc2c1=O` it is 8.32%.
Turning to `COCCNC(=O)CCCn1c(=O)c2ccccc2n(Cc2ccccc2C#N)c1=O`, the “activation” value is -18.3%.
In the case of `COc1ccc(CCNS(=O)(=O)c2ccc(Cl)s2)cc1OC`, the “activation” value was -2.93%.
The figure for `O=C(c1cc(-c2ccc(F)cc2)nc2ccccc12)N1CCN(C2CCS(=O)(=O)C2)CC1` (configuration not stated) is 0.694%.
